Results as given in publication PMC4336329 (PLoS ONE, 2015).
Screen size: about 310,000 compounds; about 14,000 (4.5%) showed an effect of 50% or more. The effect is printed as a negative number. This is one part of a sample in which strong results are shown more often than they occur.

Target: human ether-à-go-go-related gene (hERG) potassium channel (human, UniProt Q12809)
Assay: primary screen, population patch clamp on CHO cells stably expressing hERG; higher = less effect of the substance
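Also: peak tail current of the secondary pulse compared with the same well before compound.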

Chain of human ether-à-go-go-related gene (hERG) potassium channel (Q12809 whole entry, looked up): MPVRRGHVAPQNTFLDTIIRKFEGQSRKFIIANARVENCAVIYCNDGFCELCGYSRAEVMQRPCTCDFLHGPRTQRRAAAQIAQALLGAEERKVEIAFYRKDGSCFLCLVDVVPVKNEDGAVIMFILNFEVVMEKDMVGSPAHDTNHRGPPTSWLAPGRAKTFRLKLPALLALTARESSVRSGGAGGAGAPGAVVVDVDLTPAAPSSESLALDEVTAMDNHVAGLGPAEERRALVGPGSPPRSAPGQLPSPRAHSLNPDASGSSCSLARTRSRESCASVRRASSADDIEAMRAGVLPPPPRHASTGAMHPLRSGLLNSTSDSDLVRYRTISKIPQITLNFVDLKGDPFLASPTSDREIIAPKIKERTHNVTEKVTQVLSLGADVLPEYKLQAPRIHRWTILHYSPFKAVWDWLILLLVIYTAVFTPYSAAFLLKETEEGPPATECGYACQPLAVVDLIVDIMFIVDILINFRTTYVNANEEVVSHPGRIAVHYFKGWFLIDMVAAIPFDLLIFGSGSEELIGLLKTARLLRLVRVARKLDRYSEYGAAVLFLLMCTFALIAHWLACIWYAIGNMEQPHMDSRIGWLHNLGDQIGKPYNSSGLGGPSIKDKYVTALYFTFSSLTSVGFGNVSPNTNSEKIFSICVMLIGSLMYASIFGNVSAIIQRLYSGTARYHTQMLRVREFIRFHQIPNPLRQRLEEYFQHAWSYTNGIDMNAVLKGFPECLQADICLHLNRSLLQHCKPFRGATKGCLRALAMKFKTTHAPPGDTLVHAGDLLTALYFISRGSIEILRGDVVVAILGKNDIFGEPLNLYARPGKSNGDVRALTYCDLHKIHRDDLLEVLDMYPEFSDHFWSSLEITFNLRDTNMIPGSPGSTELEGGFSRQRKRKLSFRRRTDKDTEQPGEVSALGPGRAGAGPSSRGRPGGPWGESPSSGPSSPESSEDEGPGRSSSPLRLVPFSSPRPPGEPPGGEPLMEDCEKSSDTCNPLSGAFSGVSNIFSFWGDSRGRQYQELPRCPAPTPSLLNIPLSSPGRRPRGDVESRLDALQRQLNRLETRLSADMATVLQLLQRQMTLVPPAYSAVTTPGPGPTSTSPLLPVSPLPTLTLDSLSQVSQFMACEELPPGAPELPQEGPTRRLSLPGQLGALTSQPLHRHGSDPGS

First: CC(OC(=O)c1cc2sccc2n1C)C(=O)NCC1CCCO1 (stereo not drawn)
Second: CC(C)CN1CCC(C(=O)NCC2CCCO2)CC1.O=C(O)C(=O)O (stereo not drawn)
The “hERG current change (%, negative = inhibition) at 10uM” value of the first is higher: 0.798% for the first, -3.21% for the second.

First: Cc1ccc(S(=O)(=O)CC(=O)N2CCCC2)cc1
Second: O=C(CCc1ccc(Oc2cc([N+](=O)[O-])cc([N+](=O)[O-])c2)cc1)N1CCCCCC1
The “hERG current change (%, negative = inhibition) at 10uM” value of the first is higher: -0.506% for the first, -30.2% for the second.

First: Cn1cc(SCC(=O)Nc2nc3ccccc3s2)c2ccccc21
Second: O=C(Cn1cc(SCc2cccc(Cl)c2)c2ccccc21)N1CCOCC1
The “hERG current change (%, negative = inhibition) at 10uM” value of the first is higher: -5.6% for the first, -33.1% for the second.

First: Cc1noc(C(C)C)c1C(=O)Nc1ccc(-c2nnc3n2CCCCC3)cc1
Second: Cc1ccc(Nc2nc(N)nc(CN3CCCCCC3)n2)cc1
The “hERG current change (%, negative = inhibition) at 10uM” value of the first is higher: -4.21% for the first, -72.1% for the second.

Compared with `Cc1cccc(C)c1-n1nnnc1S(=O)(=O)Cc1ccccc1Cl`, `Cc1ccc(-n2c(SCn3nnc4ccccc4c3=O)nnc2-c2cccnc2)c(C)c1` is lower in “hERG current change (%, negative = inhibition) at 10uM” value: -18.2% for the first, -39.3% for the second.

Compared with `CC(C)CN(CC(C)C)C(=O)CN1c2cccc3cccc(c23)S1(=O)=O`, `COCCNC(=O)c1ccc2c(c1)S(=O)(=O)c1cc(Cl)ccc1C2=O` is lower in “hERG current change (%, negative = inhibition) at 10uM” value: 18.1% for the first, -3.38% for the second.

First: CCN(CC)C(=O)Oc1cc2c(-c3cc4cccc(OC)c4o3)cc(=O)oc2cc1C
Second: CCc1cc(=O)oc2cc(C)cc(OCC(=O)NC3CCN(Cc4ccccc4)CC3)c12
The “hERG current change (%, negative = inhibition) at 10uM” value of the first is higher: 9.85% for the first, -36% for the second.

First: CCn1c(SCc2ccc(OC)c(F)c2)nc2ccccc2c1=O
Second: COCCn1c(SCc2ccc(OC)c(F)c2)nc2ccccc2c1=O
The “hERG current change (%, negative = inhibition) at 10uM” value of the first is higher: 23.4% for the first, -2.82% for the second.

Compared with `COc1ccc(CNC(=O)C(C)Sc2nc3ccccc3c(=O)n2CC2CCCO2)cc1` (stereo not drawn), `COc1ccccc1NC(=O)C(C)Sc1nc2ccccc2c(=O)n1CC1CCCO1` (stereo not drawn) is higher in “hERG current change (%, negative = inhibition) at 10uM” value: -78.7% for the first, -37.2% for the second.

Going from `CCC(Sc1nc2ccccc2c(=O)n1CCN1CCOCC1)C(=O)NCc1cccnc1` (stereo not drawn) to `COc1ccc(CNC(=O)C(C)Sc2nc3ccccc3c(=O)n2CCCN2CCOCC2)cc1` (stereo not drawn), the “hERG current change (%, negative = inhibition) at 10uM” value falls from -37% to -84.9%.

Going from `CC(Sc1nc2ccccc2c(=O)n1CC1CCCO1)C(=O)NC(C)c1ccccc1` (stereo not drawn) to `O=C(CSc1nc2c(oc3ccccc32)c(=O)n1CC1CCCO1)NCc1ccccc1` (stereo not drawn), the “hERG current change (%, negative = inhibition) at 10uM” value falls from -5.01% to -15.8%.

Going from `COc1ccc(-c2nc3ccccc3c(=O)n2CCCN2CCOCC2)cc1` to `COc1ccc(CSc2nc3ccccc3c(=O)n2CCCN2CCOCC2)cc1F`, the “hERG current change (%, negative = inhibition) at 10uM” value falls from 6.17% to -53.4%.

Going from `COc1cccc(CNC(=O)CSc2nc3c(oc4ccccc43)c(=O)n2CC2CCCO2)c1` (stereo not drawn) to `COc1ccc(CNC(=O)CSc2nc3c(oc4ccccc43)c(=O)n2CC2CCCO2)cc1` (stereo not drawn), the “hERG current change (%, negative = inhibition) at 10uM” value falls from -36.4% to -60.6%.

Going from `CCCCOC(=O)C(C)Sc1n[nH]c(=O)[nH]c1=O` (stereo not drawn) to `CCN(CC)S(=O)(=O)c1ccc(F)c(C(=O)OC2CC(C)OC2=O)c1` (stereo not drawn), the “hERG current change (%, negative = inhibition) at 10uM” value rises from -5.93% to -2.4%.

Going from `O=[N+]([O-])c1ccc(CNc2cccc(Cl)c2)s1` to `O=C(COC(=O)c1ccc2ncsc2c1)Nc1cccc(Cl)c1`, the “hERG current change (%, negative = inhibition) at 10uM” value rises from -28.3% to 2.07%.

Compared with `O=C1N=C(c2ccccc2)S/C1=C\c1cccs1`, `Cn1c(Cn2c(=O)sc3ccccc32)nnc1SCc1cccc(F)c1` is lower in “hERG current change (%, negative = inhibition) at 10uM” value: 5.19% for the first, -11.6% for the second.

First: COc1ccc(N2CCN(Cc3nc(-c4ccccc4)no3)CC2)cc1
Second: COc1ccccc1N1CCN(C(=O)c2cc(-c3ccc(F)cc3)on2)CC1
The “hERG current change (%, negative = inhibition) at 10uM” value of the first is lower: 8.23% for the first, 19.1% for the second.

First: C=CCOC(=O)C1=C[C@@H](c2csc3ccccc23)[C@H](CCCO)[C@@H](OCC)O1
Second: CCCCSc1nnc(CNC(=O)C23CC4CC(CC(C4)C2)C3)n1Cc1ccccc1
The “hERG current change (%, negative = inhibition) at 10uM” value of the first is higher: -27.7% for the first, -29.7% for the second.

Compared with `COc1ccc(S(=O)(=O)N2CCC(C(=O)N[C@@H](C)C(=O)NC3CCCC3)CC2)cc1`, `O=C(COc1ccc2ccc(=O)oc2c1)NC1CCCCC1` is lower in “hERG current change (%, negative = inhibition) at 10uM” value: 13.4% for the first, 1.43% for the second.

Compared with `O=C(Cn1cc(SCc2ccc(F)cc2)c2ccccc21)N1CCOCC1`, `O=C(Cn1cc(SCc2ccc(Cl)cc2)c2ccccc21)N1CCOCC1` is lower in “hERG current change (%, negative = inhibition) at 10uM” value: -29.9% for the first, -53.3% for the second.

First: Nc1ncnc2c1ncn2C1O[C@H](CO)[C@@H](O)[C@@H]1O (stereo partly drawn)
Second: Nc1nc(CSCCO)nc(Nc2ccc(F)cc2)n1
The “hERG current change (%, negative = inhibition) at 10uM” value of the first is lower: -8.74% for the first, 16.1% for the second.

First: Cc1ccc(CNC(=O)CSc2nc(N3CCCCC3)nc(N3CCCCC3)n2)cc1
Second: Nc1nc(CN2CCCCCC2)nc(Nc2ccc(F)cc2)n1
The “hERG current change (%, negative = inhibition) at 10uM” value of the first is higher: 7.64% for the first, -70.8% for the second.

Going from `O=S(=O)(NCCCSc1ccccc1)c1ccccc1F` to `O=[N+]([O-])c1ccccc1S(=O)(=O)NCCSc1ccccc1`, the “hERG current change (%, negative = inhibition) at 10uM” value rises from -79.6% to 4.87%.

Compared with `O=C(CCNS(=O)(=O)c1ccccc1C(F)(F)F)NCCCSc1ccccc1`, `O=C(COc1ccccc1)NC1CCN(Cc2ccccc2)CC1` is lower in “hERG current change (%, negative = inhibition) at 10uM” value: -18.1% for the first, -50.4% for the second.

First: Nc1nc(CSC(=S)N2CCOCC2)nc(Nc2ccc(F)cc2)n1
Second: Cc1ccc(Nc2nc(N)nc(CN3CCN(C)CC3)n2)cc1
The “hERG current change (%, negative = inhibition) at 10uM” value of the first is higher: 7.31% for the first, -27.8% for the second.

Compared with `Cc1ccc(Nc2nc(N)nc(CCl)n2)cc1`, `Cc1ccc(CC(=O)Nc2cc(C)ccn2)cc1` is higher in “hERG current change (%, negative = inhibition) at 10uM” value: 1.76% for the first, 11.2% for the second.

First: CC(=O)Nc1ccc(NC(=O)Nc2ccccc2)cc1
Second: Cc1ccccc1C(=O)Nc1ccccc1NC(=O)c1ccccc1Br
The “hERG current change (%, negative = inhibition) at 10uM” value of the first is lower: 10.5% for the first, 25.4% for the second.

Going from `CC(=O)OCC[C@H](NS(=O)(=O)OCC(Cl)(Cl)Cl)c1ccccc1` to `OC(CNCC1CCCCC1)COc1ccccc1` (stereo not drawn), the “hERG current change (%, negative = inhibition) at 10uM” value falls from 1.61% to -0.428%.

Compared with `COc1cc(NC(=O)c2cc(C(C)C)on2)c(OC)cc1Cl`, `Cn1c(=O)n(C)c2cc(N3CCCCC3)c(NC(=O)c3cccc(Cl)c3)cc21` is higher in “hERG current change (%, negative = inhibition) at 10uM” value: 3.16% for the first, 14.8% for the second.

Compared with `COc1ccccc1N1CCN(C(=O)c2cc3cc(F)ccc3[nH]2)CC1`, `COc1ccccc1N1CCN(C(=O)c2cc(-c3ccc(F)cc3)[nH]c2C)CC1` is lower in “hERG current change (%, negative = inhibition) at 10uM” value: 15.8% for the first, -64.5% for the second.

First: Cc1[nH]c(-c2ccc(F)cc2)cc1C(=O)N1CCN(c2ccccc2F)CC1
Second: O=C(c1ccccc1F)N1CCN(c2ccccc2F)CC1
The “hERG current change (%, negative = inhibition) at 10uM” value of the first is lower: -70.3% for the first, -2.08% for the second.

Going from `O=C(c1ccccc1C(=O)N1CCN(c2ccccc2F)CC1)N1CCN(c2ccccc2F)CC1` to `Cn1c(=O)n(C)c2cc([N+](=O)[O-])c(N3CCN(C(=O)c4ccccc4Cl)CC3)cc21`, the “hERG current change (%, negative = inhibition) at 10uM” value falls from -31% to -34.4%.

First: N#CC1=C(N)Oc2n[nH]c(-c3cccs3)c2C1C1CCCCC1 (stereo not drawn)
Second: O=C(COc1ccc2ccc(=O)oc2c1)NC1CCCC1
The “hERG current change (%, negative = inhibition) at 10uM” value of the first is lower: 8.73% for the first, 13.4% for the second.

First: COC(=O)c1ccc(-c2noc(CN(C)CC3CCCCO3)n2)cc1 (stereo not drawn)
Second: Cc1c(OCC(=O)NC2CCN(Cc3ccccc3)CC2)ccc2c3c(c(=O)oc12)CCC3
The “hERG current change (%, negative = inhibition) at 10uM” value of the first is higher: 11.3% for the first, -47.7% for the second.

First: Cc1cc(C)cc(NC(=S)NCc2ccc3c(c2)OCO3)c1
Second: COc1ccc(NC(=O)c2ccc([N+](=O)[O-])o2)cc1
The “hERG current change (%, negative = inhibition) at 10uM” value of the first is lower: -8.9% for the first, 11.1% for the second.

Compared with `O=[N+]([O-])c1cc(S(=O)(=O)NCCN2CCOCC2)ccc1Sc1nnnn1-c1ccccc1`, `O=C(COc1ccc2ccc(=O)oc2c1)NC1CCN(Cc2ccccc2)CC1` is lower in “hERG current change (%, negative = inhibition) at 10uM” value: -24.6% for the first, -55.2% for the second.

Compared with `O=C(Nc1ccc(CN2CCOCC2)cc1)c1ccc(-c2ccc(Cl)cc2Cl)o1`, `CCCc1cc(=O)oc2cc(OCC(=O)NC3CCN(Cc4ccccc4)CC3)ccc12` is lower in “hERG current change (%, negative = inhibition) at 10uM” value: -7.54% for the first, -60.2% for the second.

First: Cn1c(=O)n(C)c2cc([N+](=O)[O-])c(N3CCN(C(=O)c4ccc(F)cc4)CC3)cc21
Second: Cn1c(=O)n(C)c2cc([N+](=O)[O-])c(N3CCN(C(=O)c4ccc(Cl)cc4)CC3)cc21
The “hERG current change (%, negative = inhibition) at 10uM” value of the first is higher: -44% for the first, -65.9% for the second.

Going from `Cn1c(=O)n(C)c2cc([N+](=O)[O-])c(N3CCNCC3)cc21` to `Cn1c(=O)n(C)c2cc([N+](=O)[O-])c(N3CCN(CCO)CC3)cc21`, the “hERG current change (%, negative = inhibition) at 10uM” value rises from 5.58% to 24.9%.

First: Cn1c(=O)n(C)c2cc([N+](=O)[O-])c(N3CCN(C(=O)c4cccc(Cl)c4)CC3)cc21
Second: Cn1c(=O)n(C)c2cc([N+](=O)[O-])c(N3CCN(C(=O)c4ccccc4)CC3)cc21
The “hERG current change (%, negative = inhibition) at 10uM” value of the first is lower: -64.2% for the first, -36.1% for the second.

Going from `Cc1ccc(C(=O)N2CCN(c3cc4c(cc3[N+](=O)[O-])n(C)c(=O)n4C)CC2)cc1` to `Cn1c(=O)n(C)c2cc([N+](=O)[O-])c(N3CCN(C(=O)c4ccccc4Br)CC3)cc21`, the “hERG current change (%, negative = inhibition) at 10uM” value falls from -66.6% to -70.6%.

Going from `Cn1c(=O)n(C)c2cc([N+](=O)[O-])c(N3CCN(C(=O)C(C)(C)C)CC3)cc21` to `CCOC(=O)C(=O)N1CCN(c2cc3c(cc2[N+](=O)[O-])n(C)c(=O)n3C)CC1`, the “hERG current change (%, negative = inhibition) at 10uM” value falls from -8.56% to -24.2%.

First: Cc1cccc(C)c1NC(=O)CN(C)CC(=O)Nc1ccccc1Oc1ccccc1
Second: Cc1c(C)c2ccc(OCC(=O)NC3CCN(Cc4ccccc4)CC3)c(C)c2oc1=O
The “hERG current change (%, negative = inhibition) at 10uM” value of the first is higher: 11.3% for the first, -42.7% for the second.

Going from `CCCc1cc(=O)oc2c(C)c(OCC(=O)NC3CCN(Cc4ccccc4)CC3)ccc12` to `CCCc1cc(=O)oc2cc(C)cc(OCC(=O)NC3CCN(Cc4ccccc4)CC3)c12`, the “hERG current change (%, negative = inhibition) at 10uM” value rises from -51.4% to -10.3%.

First: O=C(COc1ccccc1)NC1CCCCCCC1
Second: O=C(O)COCC(=O)NC1CCN(Cc2ccccc2)CC1
The “hERG current change (%, negative = inhibition) at 10uM” value of the first is lower: -4.51% for the first, 12.5% for the second.
